The panel holds about 83,000 compounds, 20% with a hit somewhere; the sample as a whole holds those more often.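 Note: values are percent growth. 100 is the growth of untreated cells, values between 100 and 0 indicate rising inhibition; between -100 and 0 indicates cell death.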 Unmarked numbers belong to inactive results. Calls of active or inactive are those of the source. Rule for the calls: active = growth percent below 10; inactive = the rest.
What was measured:
Assay in all cases: NCI-60 one-dose screen, 48 h (100 = growth as untreated, 0 = no growth, -100 = all killed)
Conditions in all cases: 10 µM
HCT-15 colon = tested on: HCT-15 colon
HT29 colon = tested on: HT29 colon
SNB-75 CNS = tested on: SNB-75 CNS
SNB-19 CNS = tested on: SNB-19 CNS
U251 CNS = tested on: U251 CNS
PC-3 prostate = tested on: PC-3 prostate
SK-MEL-5 melanoma = tested on: SK-MEL-5 melanoma
UACC-62 melanoma = tested on: UACC-62 melanoma
LOX IMVI melanoma = tested on: LOX IMVI melanoma
SK-MEL-28 melanoma = tested on: SK-MEL-28 melanoma

| SMILES | growth (HCT-15 colon) | growth (HT29 colon) | growth (SNB-75 CNS) | growth (SNB-19 CNS) | growth (U251 CNS) | growth (PC-3 prostate) | growth (SK-MEL-5 melanoma) | growth (UACC-62 melanoma) | growth (LOX IMVI melanoma) | growth (SK-MEL-28 melanoma) |
| --- | --- | --- | --- | --- | --- | --- | --- | --- | --- | --- |
| COC1CC(Cn2cc(COc3ccc4ccc(=O)oc4c3)nn2)C(OCc2ccccc2)C(OCc2ccccc2)C1OCc1ccccc1 (stereo not given) | 88.9% | 108% | 92.5% | 95.1% | 100% | 92.7% | 83.2% | 82.6% | 99.4% | 105% |
| Cc1ccc(-c2ccc(SCC(=O)Nc3ccc(S(N)(=O)=O)cc3Br)nn2)cc1 | 9.74% (active) | 11.4% | 68% | 39.5% | -45.8% (active) | 18.4% | 68.4% | 60% | -66.4% (active) | 60.9% |
| O=S(=O)(Nc1ncccn1)c1ccc(-n2c(-c3ccc(Br)cc3)nc(-c3ccccc3)c2-c2ccccc2)cc1 | 22.5% | 41.8% | 26.5% | 23.3% | 30.8% | 22.3% | 25.3% | 34.3% | 32.2% | 29.3% |
| CC1(c2ccccc2)NC(=O)N(CC(=O)Nc2ccc(C(=O)/C=C/c3ccc(Cl)cc3)cc2)C1=O (stereo not given) | -61.4% (active) | -46.9% (active) | 37.5% | 30.9% | -71.7% (active) | 9.23% (active) | -60.9% (active) | 1.17% (active) | -100% (active) | 15.8% |
| COc1ccc2nc(Cl)c(-c3cc(-c4ccccc4)nc(=S)[nH]3)cc2c1 | 46.4% | 43.7% | 41.5% | 83.6% | 87.2% | 67.3% | 6.49% (active) | 23.2% | 60.3% | 50% |
| N#Cc1c(NC(=O)c2ccc(C(F)(F)F)cc2C(F)(F)F)sc2c1CCC(=O)C2 | -66% (active) | -57% (active) | 26.4% | 6.86% (active) | 8.82% (active) | 2.66% (active) | -97.6% (active) | -89.5% (active) | -15.1% (active) | -86.2% (active) |
| Cc1ccc(-c2nc(Nc3ccc(C)c(S(N)(=O)=O)c3)c3ccccc3n2)cc1 | 50.7% | 43.1% | 116% | 91.4% | 18.6% | 43.9% | 86.7% | 87.8% | 2.94% (active) | 113% |
| O=C(Nc1ccccc1)Nc1nc2ccccc2s1 | 66.7% | 89.4% | 109% | 89.7% | 95.9% | 67.3% | 61.1% | 48.3% | 83.2% | 41.4% |
| Cc1ccc(-c2cc(-c3cc4ccccc4nc3Cl)[nH]c(=O)n2)cc1 | -39.8% (active) | -15.9% (active) | -17.2% (active) | 3.61% (active) | -23.5% (active) | 20.7% | 18.1% | 19.3% | -82.4% (active) | 43.3% |
| CC(=O)c1cc(C(=O)c2ccc3c(c2)NC(=O)CO3)n2ccc3ccccc3c12 | 71.1% | 56.5% | 114% | 69.6% | 26.5% | 80.3% | 57.6% | 94.7% | 56.5% | 88.4% |
| Nc1nc(Nc2ccccc2)nn1Cc1c(Cl)cccc1Cl | 37.5% | 54.4% | 67.5% | 58% | 53.8% | 27.4% | 23.5% | 33.5% | 16.3% | 55.5% |
| COc1ccc(C(=O)NC(=S)N2CCN(c3ncnc4c3cnn4-c3ccccc3)CC2)cc1 | 42.7% | 80.5% | 31.7% | 10.2% | 55.1% | 59% | 71.6% | 40.8% | 62.3% | 50% |
| O=C(CSc1nnc(-c2c[nH]c3ccccc23)n1-c1ccccc1)c1ccc(Cl)cc1 | 73.3% | 42.6% | 54.7% | 40% | 30.1% | 60.4% | 78.2% | 52.8% | 15.9% | 68.3% |
| COc1cc(NC(=O)CSc2nnc(-c3ccc4nc(-c5ccc(Cl)cc5)[nH]c4c3)o2)cc(OC)c1OC | 43.3% | 61.7% | 93.7% | 86% | 77% | 46.9% | 50.5% | 37.8% | 51.9% | 70.5% |
| O=c1[nH][nH]c(Nc2ccccc2)c1N=Nc1ccc(F)cc1 | 70.1% | 107% | 59.4% | 95.3% | 99.9% | 95.5% | 96.6% | 92.1% | 102% | 108% |
| CC1(C)[C@@H](NCO)CC[C@]2(C)[C@H]3C(=O)C=C4[C@@H]5C[C@](C)(CO)CC[C@]5(C)CC[C@@]4(C)[C@]3(C)CC[C@@H]12 | 13.6% | 13.9% | 106% | 70.1% | 18.9% | 31.3% | 61% | 50.2% | -74.8% (active) | -29.5% (active) |
| COc1ccc2ncc(C#Cc3cncc(C(=O)Nc4ccc(CN5CCN(C)CC5)c(C(F)(F)F)c4)c3)n2n1 | -91.3% (active) | -51.8% (active) | -91.1% (active) | -86.2% (active) | -59.8% (active) | -59.6% (active) | -100% (active) | -79.6% (active) | -94.6% (active) | -91.8% (active) |
| COc1ccc(CN2[C@@H](C(=O)NCc3ccc(C(=O)NO)cc3)Cc3c([nH]c4ccccc34)[C@@H]2C)cc1 | 19.1% | 17.6% | 15.8% | 40.3% | 33% | 29% | -21.1% (active) | -20.9% (active) | 1.67% (active) | 17.6% |
| COc1ccc(-c2nc(-c3ccccc3)c(-c3ccccc3)n2-c2ccc(S(=O)(=O)Nc3ncccn3)cc2)cc1OC | 53.6% | 96.2% | 88.5% | 74.9% | 71.8% | 63.7% | 65.7% | 83.6% | 65.2% | 92.3% |
| N#Cc1ccc(-c2nn(-c3ccc(C(=O)O)cc3)cc2CNc2cccc(Br)c2)cc1 | 35.5% | 50.7% | 101% | 51.7% | 37% | 40.1% | 24.1% | 41.8% | 13.2% | 35.6% |
| O=C1CCC(N2Cc3c(C#CCCCNC(=O)c4ccc(NC(=O)[C@@H]5NC6(CCCCC6)[C@@]6(C(=O)Nc7cc(Cl)ccc76)[C@H]5c5cccc(Cl)c5F)cc4)cccc3C2=O)C(=O)N1 (stereo not given in full) | 41.8% | 51.5% | 56.1% | 58.8% | 55.4% | 51.8% | 5.4% (active) | 17.3% | 27.5% | 62.2% |
| O=C(Nc1ccc(OCC(=O)c2ccccc2)cc1)Nc1ccc(Cl)c(C(F)(F)F)c1 | 17.8% | 29.3% | 3.5% (active) | 15.7% | 25.8% | 6.92% (active) | -61.2% (active) | -21.3% (active) | -24.4% (active) | 4.82% (active) |
| CS(=O)(=O)Nc1ccc(-c2ccc3c(c2)ncn3-c2ccc(NC(=O)Nc3ccc(Br)cc3)cc2)cc1 | 8.63% (active) | 7.09% (active) | 21.4% | 16.6% | 3.88% (active) | 10.4% | -86.2% (active) | -35.6% (active) | 1.1% (active) | 1.57% (active) |
| O=c1oc2ccc(-c3ccc(F)cc3F)cc2c(=O)n1-c1ccc(Cl)c(C(F)(F)F)c1 | -12% (active) | 9.55% (active) | -4.03% (active) | 14.7% | 7.99% (active) | 0.205% (active) | -91.4% (active) | -54.1% (active) | -38.6% (active) | -20.1% (active) |
| O=C1N/C(=N\c2nccs2)S/C1=C\c1cccs1 | 17.4% | 39.6% | 69.6% | 30.6% | 29.5% | 41.3% | -76.9% (active) | -18.9% (active) | 8.62% (active) | 14.6% |
| O=C(CSc1nnc(-c2ccc3nc(-c4ccc(Cl)cc4)[nH]c3c2)o1)Nc1ccc(Cl)cc1 | -84% (active) | -35.4% (active) | 58% | -49.4% (active) | -57.7% (active) | -7.65% (active) | -68.9% (active) | -87.1% (active) | -99.2% (active) | -76.9% (active) |

Source: PubChem BioAssay (NCI)
